This is a sample that favours compounds with a hit; in the whole collection about 27% have one here.
CYP2C9 act: increases human cytochrome P450 2C9 activity | P11712 | recombinant CYP2C9, luciferin-H conversion, luminescence; hits give high values; factor 1 = untreated enzyme, 0 = blocked | activation factor at 5 µM | actives 1.4% (n = 96,000) | AID 1024;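 active means activation factor of 2 or more for CYP2C9 at a 5 µM dose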;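 further: 0 = sulfaphenazole-blocked wells and 1 = vehicle-only wells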
Target sequence (P11712 whole entry, looked up): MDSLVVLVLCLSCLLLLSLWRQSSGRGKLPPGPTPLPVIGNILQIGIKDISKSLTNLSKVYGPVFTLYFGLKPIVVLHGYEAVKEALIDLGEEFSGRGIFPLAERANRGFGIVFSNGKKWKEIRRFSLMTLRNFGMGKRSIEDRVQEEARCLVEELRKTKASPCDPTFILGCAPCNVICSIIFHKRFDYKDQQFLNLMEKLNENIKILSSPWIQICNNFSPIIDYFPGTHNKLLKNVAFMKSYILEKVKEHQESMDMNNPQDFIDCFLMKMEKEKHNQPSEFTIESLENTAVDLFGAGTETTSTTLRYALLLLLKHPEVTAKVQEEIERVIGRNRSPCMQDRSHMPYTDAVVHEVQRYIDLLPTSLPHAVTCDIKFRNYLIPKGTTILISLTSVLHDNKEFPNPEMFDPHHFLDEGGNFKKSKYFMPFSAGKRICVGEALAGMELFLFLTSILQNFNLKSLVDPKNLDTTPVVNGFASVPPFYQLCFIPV
CYP2C19 act: cytochrome P450 2C19 (human) activation. P33261. recombinant CYP2C19, luciferin-H EGE luminescence; hits give high values; 0 = fully inhibited enzyme, 1 = untreated enzyme. activation factor at 5 µM. 96,000 tested, under 10 active. AID 1025;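 active means activation factor of at least 2 at 5 µM in the primary screen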;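 further: 0 = wells with 2.5 mM tranylcypromine and 1 = vehicle-only wells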
Cav3 T inh: inhibitors of human Cav3.2 T-type calcium channel; O95180; Cav3.2-expressing cells, Fluo-4 calcium fluorescence FDSS; hits give low values; B-score at 10 µM; actives 4% (n = 100,000);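 active means single-dose well whose peak fluorescence ratio is a statistical outlier from its plate by either plate-standardised score or position-corrected B-score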
CYP2C19 inh: blocks human cytochrome P450 2C19 | actives 21% (n = 96,000) | AID 778 | CYP2C19 Supersomes, luciferin-H EGE luminescence, 30 min | P33261 | inhibition, % at 5 µM;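 active means CYP2C19 inhibition above a set limit at 5 µM in the primary screen, cut at about 50% in these data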;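 further: plate controls were negative control wells for no effect and 2.5 mM tranylcypromine positive control for full effect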
CYP2C9 inhib: human CYP2C9 inhibition; P11712; CYP2C9 Supersomes, luciferin-H conversion, luminescence; inhibition, % at 5 µM; actives 20% (n = 96,000); AID 777;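 active means blocking of liver enzyme CYP2C9 beyond about 50% at 5 µM, limit read from the data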
The depositor's hits bear a star; x = no result given.

SMILES | CYP2C9 act | CYP2C19 act | Cav3 T inh | CYP2C19 inh | CYP2C9 inhib
CCOc1ccc(C2CC(c3cccc(OC)c3)Nc3ncnn32)cc1 (centres undefined) | 0 | 0.2 | x | 79* | 95*
COCCNC(=O)CSc1nc2ccc(N3CCOCC3)cc2c(=O)n1CCc1ccccc1 | 0.4 | 0.4 | 0.59 | 61* | 64*
CCCc1c(-c2ccc(O)cc2)nn(-c2ccc(O)cc2)c1-c1ccc(O)cc1 | x | x | -2.3 | x | x
C#CCn1c(=NC(=O)c2cccs2)sc2cccc(OCC)c21 | 0.3 | 0.9 | -0.75 | 5 | 68*
Cc1sc(NC(=O)C2CCCCC2C(=O)O)c(C(N)=O)c1C (centres undefined) | 0.9 | 1 | -4.2* | 0 | 12
COc1cccc(C(C(=O)NC2CCCC2)N(Cc2ccccc2OC)C(=O)c2ccco2)c1 (centres undefined) | x | x | -1.7 | x | x
CC(C)(CO)C(O)C(=O)NCCC#N (centres undefined) | x | x | 0.99 | x | x
CCOc1ccc(-c2nn3c(-c4ccccc4)nnc3s2)cc1 | 0.8 | 0.7 | 0.62 | 29 | 24
COc1cccc(CNC(=O)Cn2cccc2)c1 | 0.8 | 0.5 | x | 46 | 22
CC(Sc1nnc2c(n1)C1(C)CCC2C1(C)C)C(=O)Nc1ccccc1 (centres undefined) | 0.6 | 0.9 | 0.51 | 12 | 44
CCOc1ccc(CCNC(=O)c2cc3ccccn3n2)cc1OCC | 0.8 | 0.7 | 1.8 | 29 | 16
CCCC(=O)Nc1ccc(Cl)c(NC(=O)CC)c1 | 1 | 1 | 0.44 | -3 | 4
Cc1ccc(NC(=O)c2ccccc2Cl)c(Cl)c1 | 2.2* | 0.9 | -1.1 | 8 | -120
CCOC(=O)Nc1sc2c(c1C#N)CCC(C)C2 (centres undefined) | x | x | 1.3 | x | x
COc1ccc(-c2noc(CSc3nc(N)c(-c4ccccc4)c(=O)[nH]3)n2)cc1 | 0.3 | 0.2 | -0.34 | 76* | 70*
CCN1C(=O)N[C@@H](c2ccco2)C(C(C)=O)=C1C | x | x | -0.041 | x | x
O=C(NC(=S)N1CCN(c2c(Cl)cccc2[N+](=O)[O-])CC1)c1cccs1 | 0.2 | 0.6 | -4.3* | 45 | 78*
O=C(Cc1ccccc1)NCc1nc2ccccc2[nH]1 | x | x | 0.059 | x | x
CCn1c(N2CCN(CC(=O)c3c[nH]c4ccccc34)CC2)nc2c1c(=O)[nH]c(=O)n2C | 0.5 | 0.6 | 2.4 | 37 | 54*
CCOC(=O)Cn1c(=NC(=O)CSC(C)=O)sc2cc(F)ccc21 | 0.8 | 0.7 | -7.5* | 35 | 16
CCOC(=O)C1CCN(C(=O)c2ccccc2Oc2ccccc2)CC1 | 0.1 | 0.2 | -0.2 | 85* | 92*
CC(C)N(C(=O)C(F)(F)F)C(C(=O)NC1CCCCC1)c1ccncc1 (centres undefined) | x | x | 0.1 | x | x
O=C(c1ccco1)N1CCN(S(=O)(=O)c2ccc(S(=O)(=O)NC3CCCCC3)cc2)CC1 | 0.6 | 0.9 | -1.4 | 11 | 45
COc1cc2c(C#N)c(N3CCCC3)nc(N)c2c(N)n1 | x | x | 2.1 | x | x
COCc1nnc(NS(=O)(=O)c2c(C)cc(C)cc2C)s1 | 0.2 | 1 | 0.55 | 5 | 84*
SMILES | CYP2C9 act | CYP2C19 act | Cav3 T inh | CYP2C19 inh | CYP2C9 inhib
CCOC(=O)c1[nH]c2ccc(OC)cc2c1NC(=O)C(C)N1CCC2(CC1)OCCO2 (centres undefined) | 0.3 | 0.3 | 0.15 | 70* | 71*
Cc1ccc(C(=O)N[C@@H](C)CN2C3=NC[C@H](C)N3C[C@H]2Cc2ccc(O)cc2)cc1Br | x | x | -0.56 | x | x
Cc1c(C(=O)NCc2cccnc2)oc2ccccc12 | 0.8 | 0.4 | 0.23 | 64* | 20
Cc1nn2c3c(cnc2c1-c1ccc(Cl)cc1)C(=O)CC(c1ccco1)C3 (centres undefined) | 1.4 | 1.2 | -0.38 | -20 | -37
COc1ccccc1NC(=S)NC(=O)c1ccc(-c2ccc(Cl)cc2)o1 | 1.5 | 0.9 | -1.4 | 8 | -54
CC(=O)Nc1sc(C)c(C)c1C(=O)OC1CCOC1=O (centres undefined) | 0.2 | 0.4 | x | 55* | 77*
Cc1ccc(S(=O)(=O)NNC(=O)CCC(=O)Nc2ccccc2)cc1 | 1 | 1 | 0.02 | -3 | 4
O=C(Nc1ccccc1)C1CC(=O)N(c2ccc3c4c(cccc24)CC3)C1 (centres undefined) | 0.4 | 1 | -1.2 | 3 | 62*
O=C(NNC(=O)c1ccccc1F)c1cccc(Cl)c1 | 1.2 | 0.9 | 0.33 | 10 | -17
CCOC(=O)C1C(=O)NC(C)C1c1ccccc1 (centres undefined) | 1.1 | 1.2 | -0.17 | -22 | -8
COc1ccc(C2SCC(=O)N2c2c(C)n(C)n(-c3ccccc3)c2=O)cc1 (centres undefined) | 0.6 | 0.6 | 0.2 | 44 | 40
C=CCn1c(=O)/c(=C/c2ccc(Cl)cc2)s/c1=C(/C#N)c1nnc2n1CCCCC2 | 0.2 | 0.6 | -0.58 | 36 | 78*
O=C(CN(Cc1ccc(Cl)c(Cl)c1)S(=O)(=O)c1ccccc1)N/N=C\c1ccc2c(c1)OCO2 | 0.4 | 0.8 | -0.31 | 19 | 65*
CC(CN1CCOCC1)(NS(=O)(=O)c1ccccc1)c1ccccc1 (centres undefined) | 0.4 | 0.1 | -0.46 | 92* | 60*
COc1ccc(-c2cc(C(=O)N3CCN(c4ccccn4)CC3)c3ccccc3n2)cc1 | 0.2 | 0.4 | 0.17 | 59* | 77*
CCCCn1c(SCC(=O)Nc2ccc3c(c2)OCO3)nc2c1c(=O)n(C)c(=O)n2C | 0.9 | 0.9 | -0.028 | 8 | 15
O=C(CSc1cn(CCNC(=O)c2cccs2)c2ccccc12)NC1CCCCC1 | 0.1 | 0.4 | -1.4 | 59* | 92*
N#Cc1ccccc1NC(=O)CSc1nnc(-c2ccccc2)n1-c1ccccc1 | 0.2 | 0.6 | 0.014 | 36 | 78*
Cc1ccc(C(=O)CSc2nc(C)cc(C)c2C(N)=O)cc1 | 0.4 | 0.2 | 1.8 | 77* | 60*
CC1Cc2nc(SCC(=O)Nc3ccc(F)cc3)n(C)c(=O)c2S1 (centres undefined) | 0.4 | 0.9 | x | 14 | 64*
Cn1c(=O)cc(SCC(=O)N2CCN(c3ccccn3)CC2)c2ccccc21 | 0.4 | 0.8 | 0.34 | 15 | 62*
CCN(CC)S(=O)(=O)c1ccc(NC(=O)c2ccc(NS(C)(=O)=O)cc2)cc1 | 1.4 | 1 | -0.36 | -2 | -42
O=C(CCc1c[nH]c2ccccc12)NC1CC1 | 0.9 | 0.6 | -0.68 | 40 | 7
CC(C)(C)C(=O)N=C1SC2CS(=O)(=O)CC2N1c1ccc2c(c1)OCO2 (centres undefined) | 0.4 | 0.4 | 0.15 | 57* | 63*
COc1cccc(-c2nnc(SCc3ccccn3)n2C)c1 | 0.7 | 1 | 1.4 | -2 | 30
O=C(Nc1cccc(C(F)(F)F)c1)c1cnc2n(c1=O)CCS2 | 1.5 | 1 | -0.13 | -1 | -53

From PubChem BioAssay
